# NPC1 prom act: qHTS Assay for NPC1 Promoter Activators; Huh7 NPC1 promoter luciferase reporter, 24 h; AID 485313, 2010; hit rate 2.4% among 320,000; Potency, µM (titrated, usually from 9.22 µM), for inactives: at the highest dose activation, usual class: activators; note: % of control where 0% means no effect; nearly all actives have a fitted effect of over 60% in size
#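 Quantitative HTS used a cell-based reporter: Huh7 cells stably bearing the NPC1 promoter upstream of luciferase were treated with compounds for 24 h, and promoter activation was read as luminescence.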
# SMN2 splice enh: qHTS Assay for Enhancers of SMN2 Splice Variant Expression; HEK293 SMN2-luciferase splicing reporter, luminescence, 30-36 h; Potency, µM (top dose mostly 46.1 µM), for inactives: at the highest dose activity change, positive = activation, actives largely listed as activators; hit rate 2.8% among 210,000; AID 1458, 2008; note: % of control where 0% means no effect; nearly all actives have a fitted effect of over 55% in size
#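 qHTS luciferase splicing reporter: luminescence rises when SMN2 exon 7 is included in transfected HEK293 cells. Compound exposure lasted 30-36 h at 37C, with 4.5 mM final sodium butyrate as control, followed by a ONE-Glo read.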
# FLuc counter: qHTS profiling assay for firefly luciferase inhibitor/activator using purifed enzyme and Km concentrations of substrates (counterscreen for miR-21 project); purified FLuc, Km substrates, luminescence inhibition; hit rate 6.9% among 360,000; Luciferin 4-monooxygenase (Photinus pyralis), P08659; Potency, µM (highest dose often 57.5 µM), without a hit: at the highest dose activity change, negative = inhibition, hits mostly inhibitors;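 note: plate controls were vehicle for no effect and reference inhibitor for full effect; nearly all actives have a fitted effect of over 55% in size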
# Target sequence (P08659 whole entry, looked up): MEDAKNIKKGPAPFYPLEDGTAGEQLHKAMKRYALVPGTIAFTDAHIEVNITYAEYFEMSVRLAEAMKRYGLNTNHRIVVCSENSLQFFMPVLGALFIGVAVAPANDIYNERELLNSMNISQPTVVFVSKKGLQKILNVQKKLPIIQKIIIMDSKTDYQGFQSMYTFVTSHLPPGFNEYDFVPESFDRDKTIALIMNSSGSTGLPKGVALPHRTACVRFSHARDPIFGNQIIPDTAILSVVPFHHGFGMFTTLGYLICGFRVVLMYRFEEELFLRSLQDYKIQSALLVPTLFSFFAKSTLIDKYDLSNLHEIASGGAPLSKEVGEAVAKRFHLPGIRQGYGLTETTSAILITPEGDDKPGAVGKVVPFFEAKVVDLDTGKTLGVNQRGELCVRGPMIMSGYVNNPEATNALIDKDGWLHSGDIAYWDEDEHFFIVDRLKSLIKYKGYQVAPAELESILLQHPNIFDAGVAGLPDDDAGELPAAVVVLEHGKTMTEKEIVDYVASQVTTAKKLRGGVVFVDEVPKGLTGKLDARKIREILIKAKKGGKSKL
#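 Purified P. pyralis luciferase (10nM final) with 10uM D-luciferin and 10uM ATP (Km levels) in 50mM Tris acetate pH 7.5, 10mM Mg acetate, 0.01% Tween-20, 0.05% BSA; qHTS 6-point titration, ~60 µM downward; luminescence read.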
# Rab9 prom act: qHTS Assay for Rab9 Promoter Activators; Huh7 Rab9 promoter-luciferase reporter, luminescence, 24 h; hit rate 2.8% among 320,000; Potency, µM (titrated, usually from 9.22 µM), for inactives: at the top dose activation, negative = inhibition, hits mostly activators; note: % of control where 0% means no effect; nearly all actives have a fitted effect of over 60% in size
#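 Measured in stably transfected Huh7 cells bearing a Rab9 promoter–luciferase construct: 24 h compound treatment at 37 °C, followed by luminescence detection.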
# ELG1 genotoxic: qHTS screen for small molecules that induce genotoxicity in human embryonic kidney (HEK293T) cells expressing luciferase-tagged ELG1; Potency, µM (highest dose often 46 µM), without a hit: top-dose activity change, positive = activation, hits mostly activators; HEK293T ELG1-luciferase reporter, luminescence, 16 h; hit rate 1.3% among 330,000; note: % of control where 0% means no effect; nearly all actives have a fitted effect of over 60% in size
#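 Luminescence read-out: rising ELG1-luciferase signal, reflecting elevated ELG1 protein under genetic stress, flags genotoxic compounds. Cells were treated for 16 hr at 37 °C before ONE-Glo detection.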
# ELG1 repair inh: qHTS screen for small molecules that inhibit ELG1-dependent DNA repair in human embryonic kidney (HEK293T) cells expressing luciferase-tagged ELG1 | hit rate 2.3% among 330,000 | Potency, µM (highest dose often 46.1 µM), for the others: top-dose activity change, negative = inhibition, hits mostly inhibitors | HEK293T ELG1-luciferase reporter, luminescence, 16 h; DNA damage induced by 5-fluorouridine; note: % is set by controls: 0 for no effect and ±100 for the full control effect; nearly all actives have a fitted effect of over 55% in size
#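 Overnight (16 hr) co-exposure of 2,000 cells/well to 5-fluorouridine and compound at 37 °C preceded detection. Luciferase was quantified via ONE-Glo luminescence; loss of signal denotes inhibition.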
# * hit, by the source's call; ? = inconclusive; · = not tested or not shown; [ ] = another dose, or the depositor's remark. Most compounds without a hit are left out; they make up all but 9.2% or so of the library. Calls come from the whole dose curve; as a rule, active = well fitted curve in the direction sought with a large enough effect; inconclusive = small, poorly fitted or top-dose-only effect, or another doubt; inactive = no such curve, though single readings can be large; an effect the other way counts as inactive or inconclusive. Potency is the fitted concentration of half-maximal effect.
SMILES,NPC1 prom act,SMN2 splice enh,FLuc counter,Rab9 prom act,ELG1 genotoxic,ELG1 repair inh
COc1ccc(Cl)cc1NS(=O)(=O)c1cccc(C(=O)NCCCN2CCCC2=O)c1,-1.7%,·,3.7%,2.7%,-1.1%,-4.3%
CN(C)S(=O)(=O)c1cccc(C(=O)OCC(=O)Nc2sccc2C(N)=O)c1,-3.8%,·,2.5%,5.2%,-17.0%,18.4µM*
COc1ccc(CNC(=O)CSc2ncc3c(n2)-c2cc(Cl)ccc2N(C)S3(=O)=O)cc1,·,·,0.2%,·,·,·
COc1ccc(OCC(=O)Nc2nccs2)cc1,0.562µM*,·,3.01µM*,0.447µM*,?,?
Cc1c(Cl)cccc1NC(=O)c1ccc2c(c1)CCN2S(=O)(=O)c1ccccc1,·,-2.7%,3.8%,·,·,·
COc1ccc2c(=O)cc(-c3ccncc3)oc2c1OC,·,1.4%[9.22 µM],·,·,·,·
Cc1cccc(N2CCN(C(=O)C3CCN(S(=O)(=O)c4c(C)noc4C)CC3)CC2)c1C,0.1%,5.5%,3.1%,-11.3%,-1.7%,13µM*
CC(=O)Nc1cc(C(=O)NCc2ccc(C)cc2)ccc1S(=O)(=O)c1ccc(Cl)cc1,·,·,-0.6%,·,·,·
COc1cc(Cl)c(C)cc1NC(=O)c1ccccc1-n1cnnn1,·,·,·,·,2.0%,-0.4%
CCOC(=O)c1c(C)[nH]c(C)c1S(=O)(=O)NCC1CCN(Cc2ccccc2OC)CC1,-3.1%,·,5.2%,7.4%,2.4%,5.1%
Cc1ccc(-n2ncc3c(N4CCN(C)CC4)ncnc32)cc1C,·,·,4.26µM*,·,·,·
COC(=O)Cc1c(C)nc2nc(-c3cccnc3)[nH]n2c1=O,1.0%,-0.7%,?,-0.3%,0.7%,-8.0%
COc1ccc(NC(=O)CSc2ccccc2)c([N+](=O)[O-])c1,?,?,26.9µM*,?,?,?
CCCCNS(=O)(=O)c1ccc2nc(SCC(=O)Nc3sccc3C#N)[nH]c2c1,-0.1%,-9.8%,?,0.0%,-24.4%,16.4µM*
CN(C1=C(NC(=O)c2ccccc2)C(=O)c2ccccc2C1=O)C1CCS(=O)(=O)C1 (configuration not stated),-28.3%,-83.2%,-6.3%,-32.4%,-6.8%,9.2µM*
COc1ccc(-c2oc3ncnc(NCCCN4CCOCC4)c3c2-c2ccc(OC)cc2)cc1,-0.7%,-15.9%,2.1%,-3.0%,-3.9%,16.4µM*
O=C(c1ccco1)N1N=C2CCCCCC2C1(O)C(F)(F)F (configuration not stated),-38.9%,·,-0.3%,-43.7%,7.5%,0.326µM*
CCCCOc1ccc(-c2ncc(N)cn2)cc1,1.78µM*,·,6.75µM*,2.82µM*,?,?
COc1ccc(CNC(=O)c2ccc(Sc3ccc(Cl)cc3)c(NC(C)=O)c2)c(OC)c1,·,·,-19.9%,·,·,·
CC(=O)c1ccc(NC(=O)c2noc3c2CCC3)cc1,0.794µM*,?,12µM*,?,-8.9%,?
CN1c2ccccc2C(C)(C)C12C=Nc1c(ccc3ccccc13)O2 (configuration not stated),-3.4%,-41.5%,15.1µM*,8.0%,-1.6%,?
CCNc1nc(-c2ccc(Cl)cc2)cs1,3.55µM*,27.3%,3.38µM*,2.24µM*,?,?
CCOc1ccc(CCNC(=O)COC(=O)c2ccc(C)c([N+](=O)[O-])c2)cc1OCC,1.7%,·,0.6%,-2.6%,4.7%,-8.1%
COc1cccc(C(=O)COC(=O)CCCC(=O)NC2CCCCC2)c1,-2.8%,·,26.9µM*,-0.3%,-0.8%,-3.3%
CN(C)S(=O)(=O)c1ccc(N2CCOCC2)c(C(=O)NCc2ccc3c(c2)OCO3)c1,-9.2%,·,-2.2%,-3.1%,-1.9%,?
SMILES,NPC1 prom act,SMN2 splice enh,FLuc counter,Rab9 prom act,ELG1 genotoxic,ELG1 repair inh
Cc1nn(-c2nc3ccccc3[nH]2)c(=O)c2ccccc12,?,-98.4%,0.0757µM*,0.1µM*,?,?
O=C(Nc1ccc2c(c1)OCCO2)c1cnc2n(c1=O)CCS2,2.51µM*,20µM*,9.53µM*,2µM*,9.2µM*,?
Cc1ccc(NC(=O)c2ccc(CSc3nccc(C)n3)cc2)cc1,19.4%,·,?,8.6%,-4.7%,?
Cn1c(/C=C/c2ccccc2[N+](=O)[O-])nc2ccccc2c1=O,?,·,?,?,3.8%,17.4%
COc1cc(NC(=O)c2cc(-c3ccccc3)on2)cc(OC)c1OC,-2.6%,·,-2.3%,-2.6%,-8.2%,?
Cc1ccc(C(=O)N(CCN2CCCCC2)CC2CCCN(C3CCCC3)C2)s1 (configuration not stated),21.8%,·,?,?,15.9%,?
O=C(Cn1cnc2c(oc3ccccc32)c1=O)c1ccccc1,2.51µM*,?,15.1µM*,?,?,?
Cc1nn(CCCC(=O)NCc2ccccc2Br)c(=O)c2c1sc1ccccc12,·,·,-5.5%,·,·,·
CN(C)c1ccc(/C=C2\SC(=O)N(CCc3nnc(N)s3)C2=O)cc1,0.1µM*,·,0.135µM*,?,?,?
Cc1cc(C)n(-c2nc3ccccc3s2)n1,16.8%,·,21.3µM*,26.8%,?,?
Cc1cccc(C)c1NC(=O)c1cnn(-c2ccccc2)c1C,0.1%,·,-16.1%,-2.8%,-5.1%,-0.3%
Cc1ccc(OCc2cc(C(=O)N(C)CCc3nc4ccccc4[nH]3)no2)cc1C,10.9%,·,?,-2.8%,-1.2%,?
Cc1cc2nc([C@H](C)C(=O)c3ccc(Cl)cc3)c(=O)[nH]c2cc1C,·,3.55µM*,·,·,·,·
C=CCNC(=O)c1cc(C(=O)C(C)c2ncc(C(F)(F)F)cc2Cl)c[nH]1 (configuration not stated),21.2%,26.0%,-2.2%,-7.7%,-0.9%,18.3%
O=C(C[n+]1ccccc1)Nc1c(Cl)cc(Cl)cc1Cl,6.1%,·,?,?,2.5%,17.2%
CC(C)(C)c1ccc(C(=O)CSc2n[nH]c(=O)[nH]c2=O)cc1,4.5%,-26.2%,12µM*,6.6%,8.0%,?
CC(=O)N1CCCN(C(=O)c2cc(COc3c(F)cccc3F)on2)CC1,0.2%,·,3.2%,13.4%,-1.9%,-16.7%
c1nc2n(n1)C1=C(CCCC1)C1(CCCCC1)N2,-11.7%,-12.8%,2.0%,3.9%,1.6%,0.8%
